Laboratory results published in PubChem BioAssay (NCATS).
Inconclusive results are not listed. The source made the active and inactive calls. Calls follow the shape of the dose curve; as a rule, active = well fitted curve in the direction sought with a large enough effect; inconclusive = small, poorly fitted or top-dose-only effect, or another doubt; inactive = no such curve, though single readings can be large; an effect the other way counts as inactive or inconclusive. Where a SMILES comes first, the peptide text is derived from it. [ ]: non-standard residue; d: D form. pGlu = O=C1CC[C@@H](C(=O)O)N1

Experiments:
[1] = qHTS assay for measurement of the activity of small molecule inhibitors on Zika virus induced Caspase-3 activity in human iPSC derived neural progenitor cells (hNPCs) (AID 1224857); also: nearly all actives have a fitted effect of over 65% in size
Procedure, shortened: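 Values are percent inhibition of virus-induced caspase-3/7 signal, scaled between uninfected cells and ZIKV-infected cells. Infection used 2 FFU/cell for 6 h after 1 h compound exposure.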

[2] = qHTS assay for measurement of the activity of small molecule inhibitors on Zika virus induced Caspase-3 activity in human astrocytoma cells (AID 1224859)
Procedure, shortened: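 Compound added 1 h pre-infection; ZIKV 2 FFU/cell on SNB-19 cells, 6 h, 37 C/5% CO2. Caspase-Glo 3/7 luminescence; values as % inhibition of ZIKV-induced caspase activity.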

[3] = NS1 protein of Zika virus - qHTS assay to identify small molecule inhibitors in human HEK 293 cells (AID 1347053); also: nearly all actives have a fitted effect of over 55% in size; also: potency is read from the fitted curve at half-maximal effect
Procedure, shortened: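 HEK 293; 20 h pre-culture, 37 C/5% CO2; cpd 1 h pre-infection; ZIKV MR766, MOI = 0.5, 24 h, 37 C; TR-FRET NS1 readout (two anti-NS1 Abs); norm. to no-virus vs infected.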

[4] = qHTS of pediatric cancer cell lines to identify multiple opportunities for drug repurposing: Primary screen for TC32 cells (AID 1347089); also: nearly all actives have a fitted effect of over 60% in size; also: potency is read from the fitted curve at half-maximal effect
Procedure, shortened: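 qHTS, TC32, 48 h drug treatment, CellTiter-Glo luminescence as a proxy for metabolically active cells; primary top concentration 46 µM (MIPE 11-pt, NPC 8-pt); confirmatory 11-pt.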

Measured: Potency

Oc1ccccc1-c1nnco1
inactive: [1] | [2] | [3] | [4]

COc1ccc(-n2nc(CCC(=O)N(C)O)cc2-c2ccc(Cl)cc2)cc1
active: [4] 16.7 µM
inactive: [1] | [2] | [3]

C[C@@H]1C[C@H]2[C@@H]3CCC4=CC(=O)C=C[C@]4(C)[C@@]3(F)[C@@H](O)C[C@]2(C)[C@@]1(O)C(=O)COC(=O)c1ccncc1
inactive: [1] | [2] | [3] | [4]

CCCc1ncc(C(=O)O)s1
inactive: [1] | [2] | [3] | [4]

CCC(=O)O[C@H]1[C@H](O[C@@H]2[C@@H](C)[C@H](O[C@H]3C[C@@](C)(OC)[C@@H](O)[C@H](C)O3)[C@@H](C)C(=O)O[C@H](CC)[C@@](C)(O)[C@H](O)[C@@H](C)C(=O)[C@H](C)C[C@@]2(C)O)O[C@H](C)C[C@@H]1N(C)C
inactive: [1] | [2] | [3] | [4]

CC(C)C[C@@H]1[C@H](c2ccccc2)OC(=O)N1CCCN1CCCCCC1
inactive: [1] | [2] | [3] | [4]

CCCN(CCC)C(=O)C(CCC(=O)OCCCN1CCN(CCOC(=O)Cc2c(C)n(C(=O)c3ccc(Cl)cc3)c3ccc(OC)cc23)CC1)NC(=O)c1ccccc1 (stereo not given)
inactive: [1] | [2] | [3] | [4]

CCn1ccc(NS(=O)(=O)c2ccc(N)cc2)nc1=O
inactive: [1] | [2] | [3] | [4]

NS(=O)(=O)c1cc2c(cc1Cl)CN(C1CCCCC1)C2=O
inactive: [1] | [2] | [3] | [4]

NC(=O)NS(=O)(=O)c1ccc(Cl)cc1
inactive: [1] | [2] | [3] | [4]

CN(C)CCCOC1(Cc2ccccc2)CCCCCC1
inactive: [1] | [2] | [3] | [4]

CN(C)CCN(Cc1ccsc1)c1ccccn1
inactive: [1] | [2] | [3] | [4]

CN(C)CCN1CCN(c2cccc(Cl)c2)C1=O
inactive: [1] | [2] | [3] | [4]

CCC1(c2cnc[nH]2)Cc2ccccc2C1
inactive: [1] | [2] | [3] | [4]

NS(=O)(=O)c1cc(C(=O)NN2C[C@H]3[C@H]4CCC(C4)[C@H]3C2)ccc1Cl
inactive: [1] | [2] | [3] | [4]

O=C1CC2(CCCC2)CC(=O)N1
inactive: [1] | [2] | [3] | [4]

Cc1ccc2c(Cl)cc(Cl)c(O)c2n1
inactive: [1] | [2] | [3] | [4]

COC(=O)/C=C(/C)N
inactive: [1] | [2] | [3] | [4]

CCOC(=O)N1CCC(Nc2ccc(Cl)cc2N)CC1
inactive: [1] | [2] | [3] | [4]

CCOC(=O)C(=O)c1csc(NC=O)n1
inactive: [1] | [2] | [3] | [4]

CC(=O)/C=C/C=C1/C2CCC(C2)C1(C)C (stereo not given)
inactive: [1] | [2] | [3] | [4]

C[C@@H]1CCC[C@H](C)N1CCCC(O)(c1ccccc1)c1ccccn1 (stereo not given in full)
inactive: [1] | [2] | [3] | [4]

COc1ccc2cc(C=O)ccc2c1
inactive: [1] | [2] | [3] | [4]

CC(C)(C)c1ccc(C(=O)CCCCl)cc1
inactive: [1] | [2] | [3] | [4]

C/C(=N\O)[C@@H](C)NCC(C)(C)CN[C@H](C)/C(C)=N/O
inactive: [1] | [2] | [3] | [4]

Nc1ccc2c(c1)CN1C(=O)c3ccccc3C1=N2
inactive: [1] | [2] | [3] | [4]

CCN(CC)CCN
inactive: [1] | [2] | [3] | [4]

COc1ccc2c(c1)c(CC(=O)OC/C=C(\C)CC/C=C(\C)CCC=C(C)C)c(C)n2C(=O)c1ccc(Cl)cc1
inactive: [1] | [2] | [3] | [4]

Cc1cc(=O)oc2cc(O[C@@H]3SC[C@@H](O)[C@H](O)[C@H]3O)ccc12
inactive: [1] | [2] | [3] | [4]

CN1CCN(N)CC1
inactive: [1] | [2] | [3] | [4]

CC[N+]1(CC)CCC(=C(c2ccccc2)c2ccccc2)C1C (stereo not given)
inactive: [1] | [2] | [3] | [4]

O=C(C1CCCCC1)N1CC(=O)N2CCCc3ccccc3C2C1 (stereo not given)
inactive: [1] | [2] | [3] | [4]

O=C(O)Cn1cnnn1
inactive: [1] | [2] | [3] | [4]

CCOC(=O)c1ccc(O)c(O)c1
inactive: [1] | [2] | [3] | [4]

CCCCC(=O)OCC(=O)[C@H]1[C@H](C)C[C@H]2[C@@H]3C[C@H](F)C4=CC(=O)C=C[C@]4(C)[C@@]3(F)[C@@H](O)C[C@@]21C
inactive: [1] | [2] | [3] | [4]

CC(Oc1c(Cl)cccc1Cl)C1=NCCN1 (stereo not given)
inactive: [1] | [2] | [3] | [4]

Cc1nc2n(c(=O)c1CCN1CCC(C(=O)c3ccc(F)cc3)CC1)CCS2
inactive: [1] | [2] | [3] | [4]

C/C(=C1\CCOC(=O)S1)N(C=O)Cc1cnc(C)nc1N
inactive: [1] | [2] | [3] | [4]

Nc1ncnc2c1ncn2Cc1c(F)cccc1Cl
inactive: [1] | [2] | [3] | [4]

OC1(c2ccc(Cl)cc2)CCNCC1
inactive: [1] | [2] | [3] | [4]

CN1CC[C@H](c2c(O)cc(O)c3c(=O)cc(-c4ccccc4Cl)oc23)[C@H](O)C1
active: [3] 1.58 µM | [4] 0.592 µM
inactive: [1] | [2]

Nc1ccc(C(=O)N2CC3CC(CN(Cc4ccccc4)C3)C2)cc1
inactive: [1] | [2] | [3] | [4]

Cc1nc(C2CCCCC2)c(-c2ccc(S(N)(=O)=O)c(F)c2)o1
inactive: [1] | [2] | [3] | [4]

Cc1c(F)cc2c(=O)c(C(=O)O)cn3c2c1CCC3C (stereo not given)
inactive: [1] | [2] | [3] | [4]

Cc1cccc(OCC(O)CNC(C)(C)C)c1C (stereo not given)
inactive: [1] | [2] | [3] | [4]

Fc1ccc(C(c2ccc(F)cc2)N2CCNCC2)cc1
inactive: [1] | [2] | [3] | [4]

Cc1sccc1Br
inactive: [1] | [2] | [3] | [4]

COC(=O)c1cc(Cl)c(NC(C)=O)cc1OC
inactive: [1] | [2] | [3] | [4]

COc1cc(OC)nc(O[C@H](C(=O)O)C(OC)(c2ccccc2)c2ccccc2)n1
inactive: [1] | [2] | [3] | [4]

CCOCCn1c(C2CCN(CCc3ccc(C(C)(C)C(=O)O)cc3)CC2)nc2ccccc21
inactive: [1] | [2] | [3] | [4]

Cc1cccc(N(C)C(=S)Oc2ccc3c(c2)C2CCC3C2)c1 (stereo not given)
inactive: [1] | [2] | [3] | [4]

CNC(=O)c1c(I)c(NC(C)=O)c(I)c(C(=O)O)c1I
inactive: [1] | [2] | [3] | [4]

Cc1oc(-c2ccccc2)nc1CCC(=O)c1ccc(CC2SC(=O)NC2=O)cc1 (stereo not given)
inactive: [1] | [2] | [3] | [4]

CCNC(=O)[C@@H]1CCCN1C(=O)[C@H](CCCN=C(N)N)NC(=O)[C@H](CC(C)C)NC(=O)CNC(=O)[C@H](Cc1ccc(O)cc1)NC(=O)[C@H](CO)NC(=O)[C@H](Cc1c[nH]c2ccccc12)NC(=O)[C@H](Cc1cnc[nH]1)NC(=O)[C@@H]1CCC(=O)N1 ([pGlu]HWSYGLRP-NHEt)
inactive: [1] | [2] | [3] | [4]

O=C1Cc2cc(Cl)ccc2N1
inactive: [1] | [2] | [3] | [4]

CC(C)OP(=O)(CP(=O)(OC(C)C)OC(C)C)OC(C)C
inactive: [1] | [2] | [3] | [4]

COc1ccc(CCC(C)=O)cc1
inactive: [1] | [2] | [3] | [4]

O=[N+]([O-])c1cncn1CCN1CCOCC1
inactive: [1] | [2] | [3] | [4]

Cc1ccc(C(C)OC(=O)C2(C)CCC(C(=O)O)C2(C)C)cc1 (stereo not given)
inactive: [1] | [2] | [3] | [4]

Cc1oc(=O)oc1COC(=O)[C@@H]1N2C(=O)[C@@H](NC(=O)[C@H](N)c3ccccc3)[C@H]2SC1(C)C
inactive: [1] | [2] | [3] | [4]

O=C(c1ccco1)N1CCNCC1
inactive: [1] | [2] | [3] | [4]

CC(C)CCCC(C)NCCC(C)C (stereo not given)
inactive: [1] | [2] | [3] | [4]

CC(=O)OC[C@H]1O[C@@H](OC(C)=O)[C@H](OC(C)=O)[C@@H]1OC(C)=O
inactive: [1] | [2] | [3] | [4]

CCc1cccc2c(CCO)c[nH]c12
inactive: [1] | [2] | [3] | [4]

CCOC(=O)C(=O)CCc1ccccc1
inactive: [1] | [2] | [3] | [4]

C#CC(C)(CC)OC(=O)c1ccccc1C(=O)O (stereo not given)
inactive: [1] | [2] | [3] | [4]

Cn1c(=O)c2c(ncn2CC(=O)O)n(C)c1=O
inactive: [1] | [2] | [3] | [4]

CCN(CC)C(=O)C1CN2CCc3cc(OC)c(OC)cc3C2CC1OC(C)=O (stereo not given)
inactive: [1] | [2] | [3] | [4]

CC(=O)N1CCN(c2ccc(O)cc2)CC1
inactive: [1] | [2] | [3] | [4]

O=C1CC(c2ccc(Cl)cc2)CC(=O)N1
inactive: [1] | [2] | [3] | [4]

CCCCCCCC(=O)[O-].CCCCCCCC(=O)[O-].[Zn+2]
inactive: [1] | [2] | [3] | [4]

CCOC(=O)CN1CCCC1=O
inactive: [1] | [2] | [3] | [4]

CCN(CC)CC(=O)OCC(=O)[C@@]1(O)CC[C@H]2[C@@H]3CCC4=CC(=O)CC[C@]4(C)[C@H]3[C@@H](O)C[C@@]21C
inactive: [1] | [2] | [3] | [4]

CCCOc1ccc2c(c1)CC[C@@H]1[C@@H]2CC[C@]2(C)C(OC)CC[C@@H]12 (stereo not given in full)
inactive: [1] | [2] | [3] | [4]

CCC(C(=O)OCCN1CCOC(c2ccccc2)C1C)c1ccccc1 (stereo not given)
inactive: [1] | [2] | [3] | [4]
